# WT yeast gro inh: growth inhibition of WT yeast, mitochondrial fusion screen; inhibition, % at 10 µM; mitochondrial fusion phenotypic screen, WT strain; 190,000 compounds, 2.1% hits; AID 1362; in the data active = inhibition above about 58%; tested in S. cerevisiae
# m-calpain inh: calpain II (pig) inhibition; 220,000 compounds, 0.37% hits; AID 1236; inhibition, % at 16 µM; purified calpain II, fluorogenic peptide substrate, 30 min;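 active = inhibition above about 50%, limit read from the data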
# Cl transport mod: modulators of human KCC2 chloride dependent transport; KCC2 cells, thallium flux FluoZin-2 fluorescence; 190,000 compounds, 2.2% hits; Q9H2X9; AID 1456; B-score of Tl+ flux slope (higher = more flux/activation; lower = inhibition) at 10 µM;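 active = thallium flux slope and its plate-corrected score both differing from the plate sample mean at a set confidence after two filtering rounds, in either direction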;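 also: slope of fluorescence scaled to starting intensity during 10 to 20 s after thallium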
# Target sequence (Q9H2X9 whole entry, looked up): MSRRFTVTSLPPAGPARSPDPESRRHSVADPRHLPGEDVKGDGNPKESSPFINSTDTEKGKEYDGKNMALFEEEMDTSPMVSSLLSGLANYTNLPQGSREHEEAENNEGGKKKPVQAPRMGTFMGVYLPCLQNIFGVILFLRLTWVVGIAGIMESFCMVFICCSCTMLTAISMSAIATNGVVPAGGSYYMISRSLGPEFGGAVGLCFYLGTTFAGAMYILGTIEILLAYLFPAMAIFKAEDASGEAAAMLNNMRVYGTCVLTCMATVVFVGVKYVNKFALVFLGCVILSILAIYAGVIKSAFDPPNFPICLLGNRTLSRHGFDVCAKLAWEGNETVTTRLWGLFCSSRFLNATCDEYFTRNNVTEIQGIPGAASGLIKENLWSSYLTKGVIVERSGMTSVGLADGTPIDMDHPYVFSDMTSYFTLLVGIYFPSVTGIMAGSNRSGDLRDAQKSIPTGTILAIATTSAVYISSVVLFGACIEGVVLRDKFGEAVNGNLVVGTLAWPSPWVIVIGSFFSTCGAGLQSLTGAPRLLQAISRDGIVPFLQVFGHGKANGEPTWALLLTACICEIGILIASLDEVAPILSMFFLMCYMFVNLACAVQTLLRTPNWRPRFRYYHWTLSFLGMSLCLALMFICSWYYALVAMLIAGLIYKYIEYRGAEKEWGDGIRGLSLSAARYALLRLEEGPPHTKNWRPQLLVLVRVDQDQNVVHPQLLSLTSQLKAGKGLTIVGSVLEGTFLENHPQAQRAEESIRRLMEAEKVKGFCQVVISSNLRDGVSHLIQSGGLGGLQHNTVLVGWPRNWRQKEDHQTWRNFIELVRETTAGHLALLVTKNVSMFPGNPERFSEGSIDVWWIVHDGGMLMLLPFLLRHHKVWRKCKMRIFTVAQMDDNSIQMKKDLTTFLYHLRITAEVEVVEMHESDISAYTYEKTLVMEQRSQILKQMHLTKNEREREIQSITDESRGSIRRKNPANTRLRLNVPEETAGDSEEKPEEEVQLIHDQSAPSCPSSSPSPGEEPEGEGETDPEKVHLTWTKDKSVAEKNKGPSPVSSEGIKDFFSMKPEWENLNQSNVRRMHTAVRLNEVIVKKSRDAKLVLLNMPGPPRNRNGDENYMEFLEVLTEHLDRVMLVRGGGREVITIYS
# ROMK mod: modulates human ROMK potassium channel activity | Tet-inducible ROMK, thallium flux fluorescence; actives lie on both sides | B-score at 10 µM | 130,000 compounds, 2% hits;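 active = signal ratio slope over the read window, or its plate-corrected B-score, at least 3 SD from the plate mean, either direction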;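 also: B-score of the F/F0 ratio slope over 7 to 12 s after thallium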
# L major viab: reduces viability of Leishmania major promastigotes. resazurin fluorescence viability. inhibition, % at 10 µM. 200,000 compounds, 9% hits; in the data active = inhibition above about 50%;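 also: promastigotes grown with compound for 44 hours at 28 °C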
# ROMK retest: retested hit modulating human ROMK potassium channel; shares compounds with ROMK mod; ROMK thallium flux, fluorescence ratio; active compounds read low; normalized thallium flux (F/F0 slope) at 10 µM; 3,000 compounds, 54% hits;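 active = Flux at 10 µM at least 3 SD below or above vehicle control mean in one or both replicates; inconclusive = no clear call, values can overlap the other calls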
# An asterisk follows results filed as active; ? = inconclusive; . = not tested or not shown. Most compounds without a hit are left out; they make up all but 12% or so of the library.
SMILES,WT yeast gro inh,m-calpain inh,Cl transport mod,ROMK mod,L major viab,ROMK retest
Cc1ccc(C)c(N=C2CCCN2Cc2ccccc2)c1C#N,-1,-4,-0.7,-1.4,29,.
CC(=O)N1CC=C2C(C#N)=C(N)C(C#N)(C#N)C(CCc3ccccc3)C2C1 (centres undefined),-4,-20,-0.46,-2.7*,30,0.062*
COc1cccc(-c2nc(C=O)cs2)c1,-39,6,-0.044,4.4*,17,0.1*
Cc1cc([N+](=O)[O-])nn1CCCC(=O)Nc1sc2c(c1C(N)=O)CCCC2,3,-3,0.29,0.84,6,.
COc1ccc(-n2c(Cc3ccccc3)nnc2SCc2ccc([N+](=O)[O-])cc2)cc1,17,20,-2.3,-2.3*,7,0.06*
CCS(=O)(=O)N1CCN(c2ccc([N+](=O)[O-])c(NCc3cccnc3)c2)CC1,-9,4,-1.2,0.7,3,.
COc1ccc(C(C[N+](=O)[O-])c2c(-c3ccccc3)cc3ccccn23)cc1OC (centres undefined),39,-39,-0.49,-3.7*,100*,0.064*
CC(C)(C)C(=O)Nc1nnc(SCC(=O)NCc2cccs2)s1,9,-12,-0.25,.,0,.
Cc1ccc2c(c1)C(c1ccncc1)=NNC(c1ccc(F)cc1)=N2,-4,29,0.34,-0.22,14,.
NC1=NC[C@H](CC2CCCCC2)N1CCc1cc(C(F)(F)F)cc(C(F)(F)F)c1,.,1,-0.025,.,.,0.05*
CN(c1ccccc1)S(=O)(=O)c1ccc(Cl)nc1,17,13,-1.3,0.37,-2,.
Cc1cccc(C(=O)N2CCC(=O)N(C(COCc3ccc(Cl)cc3)Cc3ccccc3)CC2)c1 (centres undefined),41,24,-0.46,-3.5*,1,0.048*
COc1cccc(C(C(=O)NC2CCCCC2)N(CCN2CCOCC2)C(=O)C2COc3ccccc3O2)c1 (centres undefined),3,-10,-1.1,.,5,.
O=[N+]([O-])c1ccc2c(c1)nc1n2CCN(c2ccccc2)C1,.,11,0.35,.,.,0.072
CC(=O)Nc1cc(C(=O)c2ccccc2)ccc1N1CCOCC1,9,-3,.,.,1,.
O=C(CN1CCN(c2ccc([N+](=O)[O-])cc2)CC1)Nc1ccccn1,3,3,.,-3.2*,-5,0.054*
CCOc1cc(-c2c(C#N)c(N)nc3c2CCCC3C)ccc1O (centres undefined),28,-13,0.78,.,46,.
OCCC1CN(Cc2nc(-c3ccc(F)cc3)cs2)CCN1CCc1ccccc1 (centres undefined),-14,-14,-2.8,-3.9*,85*,0.054*
CCc1ccc(CNC(=O)c2cc3c(C)nc4ccccc4c3o2)cc1,35,-116,-0.048,.,-4,0.071
CC(C)OC(=O)COc1ccc(-c2ccccc2)cc1,-9,16,0.4,0.54,-8,.
O=C(O)c1ccoc1CN1CCCCC1,10,13,.,1.7*,-3,0.075
C=C(C)CN(CC)c1nc(N)c(C#N)c(CC#N)c1C#N,-10,-28,.,-2.6*,13,0.055*
COCCn1c(=O)[nH]c(=O)c2c1nc(-c1ccc(-c3ccc(Cl)cc3[N+](=O)[O-])o1)n2Cc1ccccc1,28,-72,-1.1,-0.73,25,.
Cc1ccc2oc(=O)n(CCOc3ccccc3)c2c1,14,3,-0.55,-3.5*,1,0.057*
O=C(COc1ccccc1Br)NCCc1nc2ccccc2[nH]1,3,5,-0.69,-0.69,0,.
SMILES,WT yeast gro inh,m-calpain inh,Cl transport mod,ROMK mod,L major viab,ROMK retest
CCC(C)NS(=O)(=O)c1ccc(NC(=O)Cc2ccc(OC)cc2)cc1 (centres undefined),-2,28,-0.59,-0.017,9,.
CCCCCCCn1c(=N)n(CC(=O)c2ccco2)c2ccccc21,29,-12,0.35,-5.3*,100*,0.053*
c1ccc2nc3c(cc2c1)CCCCC3,.,42,1,.,.,0.074
O=C(NC(=S)Nc1cc(S(=O)(=O)N2CCOCC2)ccc1N1CCOCC1)C1CCCC1,2,-6,-0.37,0.2,10,.
Cc1csc(NC(=O)CCSCCc2ccccn2)n1,23,11,.,.,2,.
CCCCN(CC)c1nc(N)c(C#N)c(CC#N)c1C#N,-3,-33,-0.64,-3.1*,-6,0.055*
CC(C)(C)c1ccc(NC(=S)NCc2cccnc2)cc1,.,8,1.7,-1.5*,.,0.073
N#Cc1cnc(Sc2ccccc2)nc1,-14,13,0.018,0.019,6,.

# From PubChem
